Screening data: PubChem BioAssay, several laboratories
Rows were chosen to be rich in hits. Some 1.6% of all compounds tested hit in one or more screens of this group.
PolyA inhibitor – inhibitors of polyadenylation in S. cerevisiae; S. cerevisiae SKY197-pL101 polyadenylation reporter, beta-gal luminescence; efflux-impaired pdr1/pdr3 knockout yeast; score 100 = 6 SD above DMSO; activity score, % at 12 µM; 0.02% of 300,000 active; AID 1875;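 active means lowest replicate activity score at least 50, where 100 means six control SD above control mean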;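 further: yeast exposed to compound for 9 h at 30 °C; higher score means more reporter readthrough which indicates perturbed polyadenylation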
HTR5A inv ag – counter-screen for OPRM1-OPRD1 inverse agonists: human HTR5A inverse agonism | inhibition, % at 9.3 µM | 0.083% of 340,000 active | HTR5A cell line, luminescence; in the data active means inhibition mostly above about 23%, no sharp cut-off; inactive means mostly below about 18%;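 further: 0% = cells with DMSO and 100% = no-cell wells with DMSO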
Target sequence (P47898 whole entry, looked up): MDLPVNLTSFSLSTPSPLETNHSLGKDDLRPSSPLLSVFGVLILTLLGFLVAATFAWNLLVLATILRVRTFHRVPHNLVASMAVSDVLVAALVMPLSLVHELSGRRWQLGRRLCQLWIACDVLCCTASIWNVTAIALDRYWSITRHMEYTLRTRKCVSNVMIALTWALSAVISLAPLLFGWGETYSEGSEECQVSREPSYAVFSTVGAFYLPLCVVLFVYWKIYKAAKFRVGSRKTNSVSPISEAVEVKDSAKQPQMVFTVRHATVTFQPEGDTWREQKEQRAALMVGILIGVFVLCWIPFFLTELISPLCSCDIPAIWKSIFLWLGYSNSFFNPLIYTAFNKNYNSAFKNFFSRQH
HTR5A ag – activates human HTR5A in OPRM1-OPRD1 agonist counter-screen | P47898 | HTR5A agonist assay, luminescence, cell-based | activation, % at 9.3 µM | 0.61% of 340,000 active | AID 504692; in the data active means activation mostly above about 9.5%, no sharp cut-off; inactive means mostly below about 7.6%;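 further: 0% = cells with vehicle only and 100% = reference agonist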
MOR-DOR ag – OPRM1-OPRD1 heterodimerization agonism; activation, % at 9.3 µM; 0.3% of 340,000 active; cells, luminescence; AID 504326; P35372+P41143; in the data active means activation above about 18%;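 further: 0% = vehicle-treated cells and 100% = reference agonist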
OPRM1-OPRD1 inv – inverse agonist of human OPRM1-OPRD1 heterodimerization; cell-based MOR-DOR heterodimer luminescence, inverse agonism; inhibition, % at 9.3 µM; 0.21% of 340,000 active; AID 504357; in the data active means inhibition above about 22%, passing the limit was not always enough;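 further: 0% = cells with DMSO and 100% = wells without cells with DMSO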
NALP1 yeast inh – NALP1 inhibition. inhibition, % at 10 µM. AID 2071. 0.61% of 280,000 active. S. cerevisiae NALP1/ASC/caspase-1 growth, X-gal OD620, 72 h; in the data active means inhibition mostly above about 24%, no sharp cut-off; inactive means mostly below about 32%
* hit, by the source's call; . = no result shown; + = active, no number.

SMILES | PolyA inhibitor | HTR5A inv ag | HTR5A ag | MOR-DOR ag | OPRM1-OPRD1 inv | NALP1 yeast inh
CC(C)c1ccc(C2C3=C(COC3=O)Nc3cc4c(cc32)OCO4)cc1 (stereo unspecified) | -13 | -45 | 17* | 11 | -51 | 12
COc1cccc(CNC(=O)C(=O)NCC2CCCO2)c1 (stereo unspecified) | 7 | -30 | 14* | 2 | -11 | 1
O=C(NNc1ncc(C(F)(F)F)cc1Cl)c1c(Cl)cccc1Cl | -5 | 28 | -2 | -5 | 24 | 18
CCN(c1ccc(NC(=O)COC(=O)CCC(=O)c2ccc(F)cc2)cc1)C(C)C | -1 | -21 | 0 | 4 | -20 | 18
COc1ccc(/C=C2\C(=O)c3ccccc3OC2c2ccccc2)cc1 (stereo unspecified) | -11 | 10 | 1 | 1 | -7 | 0
C/C(CC(=O)Nc1ccc(C)c(Cl)c1)=N\NC(=O)Cc1ccccc1 | 1 | -32 | 12* | 1 | -7 | 10
Cc1cc(N)n2nc(C)c(-c3ccc(Cl)cc3)c2n1 | -18 | 4 | -1 | 0 | 0 | 33*
N#CN(Cc1ccccc1)Cc1ccccc1 | 2 | -2 | 3 | -1 | 7 | 20
CCOC(=O)c1sc(NC(=O)Nc2ccc(Cl)cc2)nc1C | 6 | -3 | 1 | 2 | -12 | 27
Cc1sc2ncnc(N3CCCCC3C)c2c1C (stereo unspecified) | 3 | -5 | 1 | 3 | -18 | -1
CC1CCN(c2ccc3c(c2)S(=O)(=O)c2ccccc2C3=O)CC1 | 2 | -2 | 1 | -2 | 14 | .
Fc1cccc(Cl)c1Cc1noc(/C=C/c2ccccc2)n1 | -1 | -8 | 4 | 1 | -4 | 28*
COc1cccc(NC(=O)CN2CCc3ccccc3C2)c1 | -9 | -28 | 5 | -2 | 11 | 19
CC(C)CCNC(=O)C1CCCN(S(=O)(=O)c2ccc3c(c2)CC(C)N3C(=O)C2CC2)C1 (stereo unspecified) | 2 | 1 | 0 | -3 | 13 | -1
CN(C)c1ccc(N=C/C=C2/N(C)c3ccccc3C2(C)C)cc1 | -24 | 3 | -1 | 5 | -34 | 54*
COc1ccc(S(=O)(=O)NCC2CCCN(Cc3cccnc3)C2)cc1 (stereo unspecified) | -3 | 18 | -6 | -3 | 14 | 32*
Cn1c(=O)c2c(nc(NCc3ccco3)n2C/C=C/c2ccccc2)n(C)c1=O | 4 | -39 | 11* | 8 | -41 | 8
O=C(NCc1ccc(F)cc1)Nc1ccccc1 | 2 | 15 | 4 | -3 | 15 | 14
CCOc1ccccc1NC(=O)C1(S(=O)(=O)c2ccc(Cl)cc2)CC1 | -18 | -7 | 1 | 3 | -21 | 33
CC1=CCC[C@@H]2[C@@](C)(CC/C(C)=C/C(=O)O)[C@H](C)CC[C@@]12C | -7 | -30 | 10 | -3 | 16 | 44*
O=C1NCC(c2ccccc2)C1C(=O)N/N=C/c1ccc(Cl)s1 (stereo unspecified) | -17 | 2 | -1 | -4 | 21 | 37*
NC(=O)c1ccccc1NC(=O)CS(=O)(=O)Cc1ccccc1 | 8 | -9 | 9.6* | 3 | -18 | 12
O=P(OCC1CCCO1)(OCC1CCCO1)OCC1CCCO1 (stereo unspecified) | . | 2 | 0 | -3 | 15 | .
Cc1cc(O)c(/C=N/Nc2cccc(Cl)c2)c(=O)o1 | -29 | -3 | 1 | -4 | 19 | 6
Cc1ccc2nc(N(CCCN(C)C)C(=O)c3ccc4c(c3)CCCC4)sc2c1 | 1 | 20 | 2 | 3 | -17 | 52*
SMILES | PolyA inhibitor | HTR5A inv ag | HTR5A ag | MOR-DOR ag | OPRM1-OPRD1 inv | NALP1 yeast inh
COc1ccccc1N1CCN(CCCCCCOc2ccc(F)cc2)CC1 | -9 | -17 | 5 | 3 | -14 | 46*
O=C1N=C(N2CCCCC2)S/C1=C\c1ccccc1F | -19 | -11 | 3 | -1 | 6 | 6
O=C(COC(=O)c1ccc(O)cc1)c1ccc(S(=O)(=O)N2CCCCC2)cc1 | . | 7 | -3 | -1 | 3 | .
CC1(c2ccc(Cl)cc2)NC(=O)N(CC(=O)Nc2ccc(N3CCCCC3)cc2)C1=O (stereo unspecified) | -8 | -16 | 3 | 2 | -12 | .
CC(C)N(C(=O)[C@H]1CC(CC(=O)NCCC2=CCCCC2)C(=O)N2CCc3c([nH]c4ccccc34)[C@]12C)C(C)C (stereo partly specified) | . | 5 | -1 | 2 | -9 | .
O=C1Nc2ccccc2C1=Nc1ccc(Br)cc1 | 5 | 21 | -5 | -11 | 55* | 33
Cc1c(N2C(=O)CSC2c2ccccc2)c(=O)n(-c2ccccc2)n1C (stereo unspecified) | -9 | -14 | 1 | -1 | 3 | 0
CN(C)n1cnc2ccsc2c1=O | 3 | 3 | -1 | -2 | 9 | 30*
Cc1c(CC(=O)N2CCN(C(=O)C3COc4ccccc4O3)CC2)c(=O)oc2c(C)c(O)ccc12 (stereo unspecified) | 14 | 13 | -3 | -7 | 34* | 16
CN1CCN(C2=C(Cl)C(=O)c3ccccc3C2=O)CC1 | . | 14 | -3 | 28* | -136 | .
COc1ccccc1C(C[N+](=O)[O-])c1c(N)n(C)c(=O)n(C)c1=O (stereo unspecified) | -14 | . | . | . | . | +
Cc1cc(C)cc(Nc2nc3c([nH]2)c(=O)n(C)c(=O)n3C)c1 | 14 | 3 | -1 | 5 | -33 | 32*
CCOC(=O)C1CCN(C(C(=O)NC2CCCC2)c2ccc(C)cc2)CC1 (stereo unspecified) | 8 | -11 | 4 | 2 | -12 | 36*
CCOC(=O)c1cn(CC(=O)Nc2cccc(F)c2)nn1 | -8 | 12 | 2 | -1 | 7 | 21*
c1ccc2c(c1)NC1(CCCCC1)n1c-2nc2ccccc21 | 1 | 13 | 14* | 1 | -6 | 11
Cc1ccc(/C=N/n2cc(-c3ccccc3)[nH]c2=S)s1 | 1 | -12 | 4 | 0 | -2 | 25*
CCC(C)(C)c1ccc(OCCCC[n+]2cccc(C)c2)c(C(C)(C)CC)c1 | -15 | 7 | 8 | -3 | 16 | 33*
c1ccc(CNc2nc(NCc3ccccc3)c3ccccc3n2)cc1 | 5 | -48 | 19* | 40* | -205 | 18
Cc1ccc(S(=O)(=O)N2CCN(C(=O)c3ccco3)CC2)c(C)c1 | -9 | -40 | 10* | -3 | 14 | 9
CC(C)(C)c1cc(NC(=O)Nc2ccccc2)no1 | 2 | -44 | 11* | 6 | -29 | 14
CCOC(=O)c1csc(NC(=O)c2ccc(S(=O)(=O)N(CC)CC)cc2)n1 | 4 | -26 | 12* | 1 | -6 | -14
O=C(CN(c1ccc(F)cc1)S(=O)(=O)c1ccccc1)N1CCOCC1 | 1 | -18 | 7 | -4 | 23 | 3
O=c1[nH]nc(SCc2ccccc2)n1C1CC2C=CC1C2 (stereo unspecified) | -21 | 8 | 5 | -2 | 12 | 15
COc1ccc(CN2CCN(CCC(C)C)C(CCO)C2)cc1Cn1cncn1 (stereo unspecified) | 7 | 8 | -3 | -3 | 17 | -1
